Screens deposited in PubChem BioAssay by several laboratories.
Mcl-1 Bim block: human Bim-Mcl-1 interaction inhibition | Q07820 | Bead-based flow cytometry, Bim peptide-Mcl-1 binding | inhibition, % at 10 µM | 190,000 compounds, 0.1% hits; in the data active means inhibition above about 40%;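 further: 0% = no compound tracer wells and 100% = peptide blocker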
Target sequence (Q07820 whole entry, looked up): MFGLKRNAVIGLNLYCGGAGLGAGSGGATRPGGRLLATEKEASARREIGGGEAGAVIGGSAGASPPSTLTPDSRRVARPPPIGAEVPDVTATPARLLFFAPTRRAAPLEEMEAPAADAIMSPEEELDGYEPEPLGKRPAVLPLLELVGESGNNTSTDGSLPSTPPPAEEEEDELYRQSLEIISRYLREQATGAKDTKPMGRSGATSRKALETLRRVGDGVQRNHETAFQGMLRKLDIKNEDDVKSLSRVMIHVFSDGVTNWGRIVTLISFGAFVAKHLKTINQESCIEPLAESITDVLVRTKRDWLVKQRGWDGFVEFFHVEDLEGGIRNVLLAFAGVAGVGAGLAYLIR
MCL1-BIM inh: disrupts human MCL1 binding to BIM-BH3 peptide; 320,000 compounds, 0.68% hits; AID 2057; GST-MCL1 / FITC-Bim-BH3 fluorescence polarization; inhibition, % at 10.9 µM;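 active means inhibition above the mean inhibition of all tested compounds plus 3 SD, set per campaign, cut at about 40% in these data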;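 further: 0% = DMSO wells and 100% = unlabeled Bim-BH3 peptide control; higher means more loss of mP so more displacement of Bim peptide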
GLD-1 RNA inh: GLD-1-TGE RNA interaction inhibition (C. elegans); purified GLD-1 + fluorescein TGE RNA, fluorescence polarization; inhibition, % at 5.96 µM; 320,000 compounds, 0.44% hits; AID 2280;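 active means percent inhibition above a per-plate cutoff, the plate mean of test compounds plus 3 SD, cut at about 30% in these data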;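 further: 0% = DMSO wells with GLD-1 and probe and 100% = wells lacking GLD-1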
Mcl1 Noxa PPI: Mcl-1/Noxa interaction inhibition | Q07820 | inhibition, % at 21.7 µM | AID 1022 | 220,000 compounds, 1.5% hits | TR-FRET Mcl-1/Noxa peptide binding, 2 h;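 active means compounds that cut the protein-peptide binding signal by more than 50% relative to plate controls in a single-dose test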;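 further: His-tagged Mcl-1 with rhodamine Noxa BH3 peptide and terbium anti-His antibody; 0% = Mcl-1 plus Noxa peptide wells and 100% = peptide-only wells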
Bcl-xL primary: blocks human Bcl-xL binding to Bim BH3 peptide; GST-Bcl-xL / FITC-Bim BH3 peptide fluorescence polarization; 320,000 compounds, 0.7% hits; inhibition, % at 10.9 µM;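 active means inhibition above the mean of all tested compounds plus 3 SD, cutoff set per campaign, cut at about 30% in these data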;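 further: 0% = DMSO wells and 100% = unlabeled Bim-BH3 peptide competitor; inhibitors lower millipolarization by displacing the labeled peptide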
Mcl1-Bid inh: Mcl-1/Bid interaction inhibition. Q07820. TR-FRET Mcl-1/Bid-Dy647 peptide binding, 1536-well. inhibition, % at 21.7 µM. 220,000 compounds, 0.97% hits;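 active means compounds that cut the binding signal by more than half at the single screening dose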;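 further: His-tagged Mcl-1 with europium anti-His antibody binding Bid BH3 peptide; 0% = Mcl-1 plus peptide wells and 100% = peptide-only wells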
An asterisk follows results filed as active; / = no result given. A selection: hits, their analogues and other compounds. The true share with any hit is near 2.3%.

SMILES	Mcl-1 Bim block	MCL1-BIM inh	GLD-1 RNA inh	Mcl1 Noxa PPI	Bcl-xL primary	Mcl1-Bid inh
CC(=O)c1cc(O)c2ccccc2c1O	/	16	8	80*	24	24
NC(=O)CSc1ccc(S(=O)(=O)N2CCOCC2)cn1	/	43*	20	/	38*	/
O=C(NCCCN1CCOCC1)c1ccc2c(c1)N(Cc1ccccc1F)C(=O)c1ccccc1S2=O (stereo unspecified)	/	11	1	/	1	/
O=C(CSc1nc(-c2ccccc2Cl)ns1)NCc1ccc2c(c1)OCO2	2	9	-6	-2	63*	-36
Cc1ccc(OCC(=O)Nc2ccc(N3CCCC3)cc2)cc1C	1	9	-1	81*	5	-7
Cc1cc2cc(CNC(=O)COc3ccccc3)ccc2n1C	/	17	21	15	17	-64
NC(=O)N1CCN(C(=O)c2ccco2)CC1	-1	5	4	9	5	70*
O=[N+]([O-])c1cccc(COc2ncnc3cc([N+](=O)[O-])ccc23)c1	/	-1	-1	53*	-2	-50
CCOc1ccc(OCC(=O)NCCc2nc3ccccc3[nH]2)cc1	1	-3	-2	24	-2	0
O=C(/C=C/c1cccs1)N1CCN(c2ccc(O)cc2)CC1	2	12	8	79*	19	-55
COc1ccc(N2CCC(CNS(=O)(=O)c3cccc(C(F)(F)F)c3)C2)cc1 (stereo unspecified)	0	4	-2	80*	10	6
CCN(CC(=O)Nc1c(C(=O)OC)[nH]c2ccc(Cl)cc12)c1ccc2c(c1)OCO2	6	49*	1	43	49*	59*
Cc1csc2ncnc(N3CCN(C(=S)Nc4ccc(F)cc4F)CC3)c12	/	10	-5	11	11	90*
CCOC(=O)c1[nH]cnc1C(=O)Nc1ccc(F)cc1	-2	7	1	16	3	-21
Cc1cccc(C)c1NC(=O)C1CCCN1C(=O)NCc1ccccc1 (stereo unspecified)	/	-4	2	/	-1	/
O=C(COC(=O)CC(NC(=O)c1ccccc1Cl)c1ccccc1)Nc1cccc(F)c1 (stereo unspecified)	-4	0	1	-3	5	72*
O=C(Nc1nccs1)c1ccc(COc2ccc(Cl)cc2)o1	5	10	2	7	2	-1
COc1cc([N+](=O)[O-])ccc1NC(=O)N1CCCCCC1	/	4	4	/	4	/
Cc1ccc(Cl)cc1N1CCN(C(=O)CSc2ccsc2[N+](=O)[O-])CC1	-8	11	-1	55*	9	-16
O=C(COc1ccc(Br)cc1)Nc1nc(-c2cccnc2)cs1	/	1	-2	22	4	-22
COC(=O)c1cc(NC(=O)CN(C)C2CCS(=O)(=O)C2)cc(C(=O)OC)c1 (stereo unspecified)	/	/	1	/	/	/
CN(Cc1ccco1)S(=O)(=O)c1csc(C(N)=O)c1	/	3	1	/	0	/
CN(C(=O)Nc1ccccc1)C1CCCc2ccccc21 (stereo unspecified)	/	-4	0	/	-1	/
O=[N+]([O-])c1ccccc1CNCCCCCO	/	5	7	/	-1	/
O=C(COC(=O)c1ccc(O)cc1)NCCCc1ccccc1	-4	/	/	10	/	0
SMILES	Mcl-1 Bim block	MCL1-BIM inh	GLD-1 RNA inh	Mcl1 Noxa PPI	Bcl-xL primary	Mcl1-Bid inh
COC(C(=O)N1CCC(CCC(=O)Nc2ccccc2)CC1)c1ccccc1 (stereo unspecified)	/	6	6	/	3	/
Cc1cc(C(=O)COC(=O)CCc2nc3ccccc3s2)c(C)n1C	0	-4	5	59*	-5	-44
Cc1cccc(NC(=O)CSc2nnc(-c3ccco3)o2)c1C	-1	2	-3	54*	5	-14
O=S(=O)(Nc1ccc(-c2cnco2)cc1)c1ccccc1	/	22	10	2	31*	-4
COc1ccc(N=C2NC(=O)/C(=C/c3ccco3)S2)cc1	/	4	-8	-4	1	-37
O=C(NC(=S)Nc1ccc2c(c1)C(=O)c1ccccc1C2=O)c1ccc(F)cc1	-2	9	8	51*	6	42
CCOc1ccc(NC(=O)NCC2CCN(c3ccc(OC)cc3)C2)cc1 (stereo unspecified)	-4	8	3	-7	8	-10
c1ccc(CNc2cncnc2)cc1	/	4	-6	/	10	/
COc1ccc(Cc2nc(-c3ccc(Br)cc3)no2)cc1	1	-5	1	58*	0	-6
